# Source: PubChem BioAssay
# GLS inhibitor – blocks human kidney-isoform glutaminase activity; GLS enzymatic activity, qHTS titration; hit rate 0.21% among 410,000; AID 624170; O94925; Potency, µM (titrated, usually from 45.5 µM), inactives show at the top dose activity change, negative = inhibition, most hits filed as inhibitors
# Target sequence (O94925 whole entry, looked up, canonical isoform): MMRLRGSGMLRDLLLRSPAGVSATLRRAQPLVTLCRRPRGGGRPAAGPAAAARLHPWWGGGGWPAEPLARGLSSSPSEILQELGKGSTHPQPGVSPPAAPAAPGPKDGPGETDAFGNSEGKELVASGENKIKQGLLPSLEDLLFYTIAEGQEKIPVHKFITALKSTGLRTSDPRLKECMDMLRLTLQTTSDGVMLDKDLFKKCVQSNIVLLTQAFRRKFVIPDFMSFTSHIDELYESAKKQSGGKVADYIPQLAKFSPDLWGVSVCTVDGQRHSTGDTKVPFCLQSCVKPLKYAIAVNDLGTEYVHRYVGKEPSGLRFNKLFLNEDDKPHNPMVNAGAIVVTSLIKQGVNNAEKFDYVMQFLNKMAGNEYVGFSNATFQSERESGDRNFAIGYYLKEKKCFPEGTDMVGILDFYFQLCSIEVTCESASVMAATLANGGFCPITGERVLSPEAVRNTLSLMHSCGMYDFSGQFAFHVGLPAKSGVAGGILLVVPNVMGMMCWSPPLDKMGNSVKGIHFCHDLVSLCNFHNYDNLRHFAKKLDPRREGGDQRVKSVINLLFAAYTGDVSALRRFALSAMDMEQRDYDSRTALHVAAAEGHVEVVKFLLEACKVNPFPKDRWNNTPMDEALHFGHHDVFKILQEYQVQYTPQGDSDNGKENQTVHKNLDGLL
#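 Glutamate formation by hKGA was monitored fluorometrically using coupled glutamate oxidase, HRP and Amplex Red. Substrate was added as 1 mM L-glutamine solution; incubation was 30 min at RT after an initial read.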
# RECQ1 inh – RECQ1 (human) helicase inhibition. AID 2549. RECQ1 DNA unwinding, red fluorescence kinetic read. P46063. hit rate 0.54% among 240,000. Potency, µM (top dose mostly 57.3 µM), for the others: at the top dose activity, negative = inhibition, hits mostly inhibitors;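 also: plate controls were vehicle for no effect and no enzyme for full effect; nearly all actives have a fitted effect of over 30% in size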
#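 50 nM RECQ1T1 preincubated 15 min with compound in Tris pH 8.0 buffer with MgCl2, DTT, Tween-20 and 2.5 ug/ml poly(dI-dC); started with 200 nM TAMRA/BHQ-2 forked duplex and 2 mM ATP. Unwinding read as fluorescence (525/598 nm), two reads 2 h apart.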
# PGK inhibitor – T. brucei PGK inhibition; Potency, µM (top dose mostly 57.5 µM), without a hit: at the highest dose activity change, negative = inhibition, usual class: inhibitors; hit rate 0.043% among 380,000; PGK/GAPDH coupled, Kinase-Glo luminescence, 60 min; also: nearly all actives have a fitted effect of over 60% in size
#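 Luminescent ATP detection (Kinase-Glo Plus) follows a 60-minute room-temperature incubation, with wells lacking PGK as controls. Buffer: 100 mM TEA (pH 7.6), 5 mM MgCl2, 0.01% Tween-20. Coupling enzyme GAPDH (100 nM final) supplies unstable 1,3-BPG in-well.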
# APE1 inh – inhibitors of human APE1 endonuclease. recombinant APE1, TAMRA/BHQ-2 abasic DNA cleavage fluorescence. Potency, µM (titrated, usually from 65.8 µM), for inactives: at the top dose activity change, negative = inhibition, most hits filed as inhibitors. hit rate 0.35% among 350,000. AID 2517;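 also: plate controls were vehicle for no effect and reference inhibitor for full effect; nearly all actives have a fitted effect of over 55% in size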
#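 Readout is kinetic fluorescence (ex 525, em 598 nm) from cleavage of 50 nM TAMRA/BHQ-2 THF abasic duplex by 0.75 nM APE1, compound added 15 min beforehand at RT.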
# TDP1 inh – inhibitors of human tyrosyl-DNA phosphodiesterase TDP1; AID 485290; Q9NUW8; Potency, µM (top dose mostly 130 µM), without a hit: at the highest dose activity change, negative = inhibition, most hits filed as inhibitors; recombinant TDP1, AlphaScreen DNA substrate cleavage; hit rate 0.28% among 350,000; also: nearly all actives have a fitted effect of over 40% in size
#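 E. coli-derived human Tdp1, 1 nM final. Cpd preinc 15 min RT; substrate 15 nM final, 5 min RT; AS bead mix 10 ug/ml final, 10 min RT. Signal loss = tyrosine-FITC cleavage. No-enzyme wells = max signal.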
# BLM helicase inh – blocks DNA unwinding by human BLM helicase; recombinant BLM DNA unwinding, fluorescence dequenching; Potency, µM (highest dose often 56.1 µM), for inactives: top-dose activity change, negative = inhibition, most hits filed as inhibitors; hit rate 0.2% among 350,000; AID 2528;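 also: plate controls were vehicle for no effect and no enzyme for full effect; nearly all actives have a fitted effect of over 35% in size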
# Numbers without * were called inactive; i = inactive; ? = inconclusive; / = not tested or not shown; [ ] = another dose, or the depositor's remark. Hits are enriched below; roughly 0.85% of the tested compounds scored in any of these assays. Calls follow the shape of the dose curve; as a rule, active = well fitted curve in the direction sought with a large enough effect; inconclusive = small, poorly fitted or top-dose-only effect, or another doubt; inactive = no such curve, though single readings can be large; an effect the other way counts as inactive or inconclusive. Unless noted, % is scaled to controls: 0 for no effect and ±100 for the full control effect; potency is read from the fitted curve at half-maximal effect.
SMILES,GLS inhibitor,RECQ1 inh,PGK inhibitor,APE1 inh,TDP1 inh,BLM helicase inh
O=CN/C=C/c1cc(O)ccc1O,?,-25%,-8%,10µM*,7.9µM*,-27%
CCCCn1c(O)c(/C=C/C=C/C=Nc2ccccc2)sc1=S,-22%,32µM*,-9%,-5%,8%,-25%
Cc1c(C(=O)O)sc2nc(/C=C/c3ccccc3OC(F)F)[nH]c(=O)c12,-5%,/,-16%,?,71µM*,-10%
COc1cccc2cc(-c3cc(=O)oc4ccc(OCC(C)=O)cc34)oc12,3%,/,i,-7%,1%,-1%
O=C1/C(=C\c2ccco2)SC(=S)N1c1ccccc1,2%,8%,i,22µM*,0%,-1%
N=c1c(S(=O)(=O)c2ccccc2)cc2c(=O)n3ccccc3nc2n1Cc1ccco1,14%,-19%,i,-1%,1%,7.1µM*
O=[N+]([O-])c1ccc(Nc2nc(NC3CCCCC3)nc(N3CCCC3)n2)cc1,-7%,-8%,-9%,0%,8%,28µM*
COc1ccc(C(=O)NNC(=O)c2ccc(S(=O)(=O)N3CC(C)OC(C)C3)cc2)cc1 (configuration not stated),4%,9%,/,18%,3%,-5%
Cn1c(Oc2ccc(Cl)cc2)nc2c1c(=O)n(Cc1ccc(F)cc1)c(=O)n2C,0%,/,-2%,/,/,-9%
CCc1ccc(S(=O)(=O)/N=C2\C=C(Nc3ccc(C(=O)O)cc3)C(=O)c3ccccc32)cc1,-11%,/,-18%,-15%,5%[0.0935 µM],25µM*
COc1ccc(-c2ccc3c(c2)C2CC3CCN2)cc1 (configuration not stated),16µM*,/,-10%,/,/,/
COCCNc1nc(-c2cc(C)c(C)cc2C)cs1,13µM*,i,0%,6%,3%,-12%
C/C(CC(=O)N1CCN(C=O)CC1)=N\NC(=O)c1cc2ccccc2cc1O,-11%,28µM*,1%,-8%,6%,-8%
Cc1ccc(NS(=O)(=O)c2cc3c(cc2Cl)CCC(=O)N3)cc1C,/,/,/,/,1%,/
O=C(CSc1nnc(-c2cccc([S+](=O)([O-])N3CCCC3)c2)n1-c1ccccc1)Nc1ccc2c(c1)OCCO2,/,/,/,17%,/,/
COc1ccccc1C(=O)NNc1ncc(C)s1,6.3µM*,/,8%,19%,7%,-3%
N#Cc1c(-c2ccc(Cl)cc2)no[n+]1[O-],/,/,/,-4%,/,/
O=C(CNC(=O)c1ccncc1)OC(C(=O)Nc1cc(C(F)(F)F)ccc1Cl)c1ccccc1 (configuration not stated),/,/,/,/,0%,/
COc1cc(C2Nc3ccccc3C(=O)N2Cc2ccccc2)ccc1OCc1ccc(NC(C)=O)cc1 (configuration not stated),/,/,/,/,0%,/
CCCCC(NC(=O)Cc1c(C)c2cc3c(C)c(C)oc3c(C)c2oc1=O)C(=O)O (configuration not stated),6%,/,-6%,13%,/,2%
O=C(NNC(=O)c1ccc(Br)s1)NC1CCCCC1,-9%,/,-16%,-10%,56µM*,-9%
CCCc1nc2sc3c(SCC(=O)NCc4ccco4)ncnc3c2c2c1CCC2,?,?,?,?,20µM*,?
O=C(O)c1cc(-c2ccc(/C=C3\NC(=O)N(c4ccc(Cl)cc4)C3=O)o2)ccc1Cl,20µM*,?,32µM*,25µM*,6.3µM*,52%
CC(NC(=O)COC(=O)c1cc(NS(=O)(=O)c2ccc(Cl)c([N+](=O)[O-])c2)ccc1O)C1CC2CCC1C2 (configuration not stated),13%,-9%,-3%,-12%,7%,-15%
Nc1ccc(C(=O)O)cc1,2%,16%,-3%,-7%,11%,4%
SMILES,GLS inhibitor,RECQ1 inh,PGK inhibitor,APE1 inh,TDP1 inh,BLM helicase inh
COc1cc(/C=N/NC(=O)NC23CC4CC(CC(C4)C2)C3)ccc1O,7.9µM*,/,-7%,30%,/,-3%
O=C1Oc2ccccc2C(=O)C1C(CC(O)c1ccc(-c2ccc(Br)cc2)cc1)c1ccccc1 (configuration not stated),17%,/,/,/,/,-23%
O=C(O)c1ccc(N/N=C/C=C/c2ccc([N+](=O)[O-])o2)cc1,130%,/,?,11µM*,-14%,-23%
Cc1ccc(-n2cccc2/C=C2/C(=N)N3C(=NC2=O)SN=C3S(C)(=O)=O)cc1,18%,25µM*,-12%,?,1%,-27%
COc1ccnc2c1c(=O)n(Cc1c(F)cccc1Cl)c(=O)n2C,?,/,10%,53%,8%,2%
Cc1ccc(NC(=S)c2nc3ccccc3[nH]2)c(C)c1,5%,4.5µM*,-10%,12%,8%,0%
CCCCCCCCCCCCCCCC(=O)OC[C@@H](NC(=O)C(Cl)Cl)[C@H](O)c1ccc([N+](=O)[O-])cc1,19%,/,/,/,/,/
CCOC(=O)C(C)On1c(-c2ccccc2)nc2ccc([N+](=O)[O-])cc21 (configuration not stated),-1%,i,i,9%,7%,-13%
CC(=O)c1ccc(NC(=O)CN2C(=O)CCc3cc(S(=O)(=O)N4CCC(C)CC4)ccc32)cc1,-25%,/,25µM*,/,/,-9%
CN(/N=C/c1ccc(N(C)C)cc1)C1=NS(=O)(=O)c2ccccc21,6%,/,-2%,24µM*,/,35%
O=C(CN1C(=O)S/C(=C/c2cccs2)C1=O)N1CCCC1,0%,/,-8%,9%,0%,/
Cc1csc(N=Nc2ccc(N(C)C)cc2)[n+]1[O-],0%,/,16µM*,/,/,/
O=C1/C(=C/c2ccncc2)SC(=S)N1Nc1ccccc1,8.9µM*,-11%,13%,-5%,8%,-2%
CCN1CCN(C(=O)c2ccc3c(=O)n(Cc4ccccc4OC)c(=S)[nH]c3c2)CC1,11µM*,0%,i,0%,4%,0%
CCOc1ccc(S(=O)(=O)Nc2cc(SCC(=O)O)c(O)c3ccccc23)cc1,-15%,/,0%,9%,/,?
COC(=O)/C(C(C)=O)=C(\C=C\N(C)C)N(C)C,-4%,-2%,-7%,2%,2%,-2%
COc1cc(/C=N/NC(=O)C(=O)N2CCCCCC2)ccc1O,8.9µM*,/,3%,0%,0%,-1%
O=C(COC(=O)CCC1CCCC1)Nc1ccccc1Br,2%,/,i,45%,79µM*,/
O=C(O)CCC(=O)Nc1ccc(Cc2ccc(NC(=O)CCC(=O)O)c(O)c2)cc1O,1.4µM*,i,-3%,-8%,/,3%
O=C(O)c1ccc(/C=C2\SC(=S)N(Nc3ccccc3)C2=O)cc1,-12%,0%,-3%,-6%,-11%,1%
N#Cc1nonc1-c1ccccc1,/,/,/,2%,/,/
